# Screening data from PubChem BioAssay.
# Only some compounds are listed: those with a hit (about 12% of all), similar ones and a draw of the others.
# G9a block: qHTS Assay for Inhibitors of Histone Lysine Methyltransferase G9a; G9a H3K9 monomethylation, AlphaScreen, 2 h; Potency, µM (titrated, usually from 102 µM), without a hit: top-dose activity, negative = inhibition, usual class: inhibitors; Histone-lysine N-methyltransferase EHMT2 (Homo sapiens), Q96KQ7; 8.8% of 350,000 active; note: potency is the fitted concentration of half-maximal effect; % is set by controls: 0 for no effect and ±100 for the full control effect; nearly all actives have a fitted effect of over 75% in size
#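 G9a (20 nM) was preincubated 15 min with compound, then reacted 2 h at room temperature with 500 nM biotin-H3K9 peptide and 20 µM SAM. Monomethyl-H3K9 detected by AlphaScreen using anti-H3K9me1 antibody.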
# BAZ2B inh: qHTS Assay for Inhibitors of BAZ2B | Bromodomain adjacent to zinc finger domain protein 2B (Homo sapiens), Q9UIF8 | AlphaScreen BAZ2B-H3K14Ac peptide displacement | Potency, µM (series often up to 114 µM), for inactives: at the highest dose activity change, negative = inhibition, most hits filed as inhibitors | 4.4% of 360,000 active | AID 504333, 2011; note: potency is the fitted concentration of half-maximal effect; % is set by controls: 0 for no effect and ±100 for the full control effect; nearly all actives have a fitted effect of over 60% in size
#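 In this displacement format the biotinylated H3(5-23) peptide acetylated at Lys14 serves as ligand at 50 nM, with BAZ2B at 50 nM in PBS pH 7.4 containing 0.01% Tween-20. Donor and acceptor beads are 10 ug/mL final.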
# HP1b binding inh: HTS for Inhibitors of HP1-beta Chromodomain Interactions with Methylated Histone Tails; Chromobox protein homolog 1 (Homo sapiens), P83916; AlphaScreen HP1-beta / biotin-H3K9me3 peptide binding; Potency, µM (doses to about 114 µM), for inactives: top-dose activity change, negative = inhibition, hits mostly inhibitors; 0.56% of 390,000 active; note: potency is the fitted concentration of half-maximal effect; nearly all actives have a fitted effect of over 70% in size
#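 HP1-beta protein (50 nM final) preincubated 30 min at room temperature with biotinylated H3(1-18)K9me3 peptide (50 nM) in PBS pH 7.4, 0.01% Tween-20, then compound added for 30 min. AlphaScreen streptavidin donor/nickel chelate acceptor beads (10 ug/mL final), 30 min dark, luminescence read.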
# PLK1 PBD block: qHTS for Inhibitors of PLK1-PDB (polo-like kinase 1 - polo-box domain): Primary Screen; Plk1 PBD binding of FITC phosphopeptide, fluorescence polarization; Serine/threonine-protein kinase PLK1 (Homo sapiens), P53350; AID 720504, 2013; 2.8% of 360,000 active; Potency, µM, for inactives: max response, negative = inhibition, hits mostly inhibitors; note: potency is the fitted concentration of half-maximal effect; series mostly up to about 57 µM; % is set by controls: 0 for no effect and ±100 for the full control effect; nearly all actives have a fitted effect of over 65% in size
# JMJD2A Tudor inh: qHTS Assay for Inhibitors of JMJD2A-Tudor Domain. Lysine-specific demethylase 4A (Homo sapiens), O75164. AlphaScreen JMJD2A-Tudor / H3K4me3 peptide binding. Potency, µM (highest dose often 114 µM), for inactives: at the highest dose activity change, negative = inhibition, hits mostly inhibitors. 4.4% of 390,000 active. AID 504339, 2011; note: potency is the fitted concentration of half-maximal effect; % is set by controls: 0 for no effect and ±100 for the full control effect; nearly all actives have a fitted effect of over 50% in size
# PI5P4Ka inh: qHTS for Inhibitors of phosphatidylinositol 5-phosphate 4-kinase (PI5P4K) | Phosphatidylinositol 5-phosphate 4-kinase type-2 alpha (Homo sapiens), P48426 | PI5P4Kalpha enzyme, ADP-Glo luminescence, 60 min; active compounds read low | max response, % | 1.2% of 330,000 active | AID 652105, 2013; active = max response of -50% or lower; inconclusive = between -30% and -50%; inactive = -30% or higher; note: value at the top dose of about 77 µM; % is set by controls: 0 for no effect and ±100 for the full control effect
#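 Enzyme plus substrate dispensed, test compounds pinned in, then ATP (5 microM final) added. After 60 min at RT, ADP-Glo reagent 1 for 45 min and reagent 2 for 30 min preceded luminescence imaging.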
# An asterisk follows results filed as active; ? = inconclusive; · = no result shown; ! = a repeat was not active; [ ] = remark or other dose. Unless noted, calls come from the whole dose curve; as a rule, active = well fitted curve in the direction sought with a large enough effect; inconclusive = small, poorly fitted or top-dose-only effect, or another doubt; inactive = no such curve, though single readings can be large; an effect the other way counts as inactive or inconclusive.
SMILES,G9a block,BAZ2B inh,HP1b binding inh,PLK1 PBD block,JMJD2A Tudor inh,PI5P4Ka inh
Brc1ccc(OCCN2CCOCC2)cc1,28µM*,?,?,-19%,0.89µM*,-9
CCOC(=O)c1cc(C#N)c(N2CCN(c3ccc(OC)cc3)CC2)[nH]c1=O,5µM*,?,5%,-10%,-27%,?
CCOc1cccc(NC(=O)C(Cc2cccs2)c2nn[nH]n2)c1 (stereo not drawn),56µM*,?,12%,-7%,-1%,0
Cc1ccc(C)c(-n2nnc3ccccc3c2=O)c1,·,·,·,-2%,·,0
O=c1[nH]c2cc3c(cc2cc1CN(Cc1cccnc1)C(=S)NCc1ccco1)OCCO3,40µM*,-34%,-24%,-12%,-32%,2
O=S(=O)(c1ccc2c(c1)oc1ccccc12)N1CCOCC1,7%[59 µM],-3%,16%,-3%,-15%,10
CCOc1ccc(NC(=O)Cn2c(=O)n(-c3ccccc3)c(=O)c3ccc(C(=O)NCc4ccc5c(c4)OCO5)cc32)cc1,9%[59 µM],·,19%,·,-13%,·
CCCN1CCC(=O)N(C(CSc2ccc(C)cc2)CC(C)C)CC1 (stereo not drawn),·,·,20%,·,-17%,·
Cc1ccc(SCCC(=O)OC(C(=O)NC(N)=O)C(C)C)cc1 (stereo not drawn),?,2%,-13%,?,11µM*,-67*
CCOC(=O)CNC(=O)CSc1ncnc2c1cnn2-c1ccc(Cl)cc1,4%[59 µM],·,-10%,24µM*,?,2
Cc1cccc(NC(=O)Cn2nnc(C(=O)NCc3cccs3)c2N)c1,8%[59 µM],·,15%,·,?,·
Cc1ccc(-c2n[nH]c(=S)c3ccccc23)cc1,32µM*,3%,57%,?,-4%,-5
Cc1cccc(OCCn2ccnc2)c1,?,-19%,32%,5%,5%,3
COC(=O)c1ccccc1NC(=O)CSc1nc(O)c(-c2ccccc2)c(=O)[nH]1,-4%[59 µM],?,40%,-10%,-2%[57.1 µM],-11
O=C(CSc1ncccn1)Nc1ccc(Cl)c(S(=O)(=O)N2CCOCC2)c1,·,·,26%,-10%,-7%,-5
O=C(CSc1n[nH]c(-c2ccccc2)n1)Nc1ccc(Br)cn1,?,2%,37%,-8%,-9%,-8
O=C(NCCOc1ccccc1)c1ncn[nH]1,?,50µM*,-9%,-6%,40µM*,·
Clc1cccc(N/N=C/c2ccc(N3CCOCC3)s2)c1,1.1µM*,50µM*,21%,-9%,-14%,11
S=c1[nH]nc(-c2ccc(Br)cc2)n1Cc1ccco1,0.4µM*,?,-17%,-28%,56µM*,-17
COCCn1c(=O)cnc2cnc(Oc3ccccc3)nc21,4%[0.501 µM],·,·,·,·,·
CCOc1ccccc1NC(=O)C(=O)NCCC1=CCCCC1,-4%,-2%,-3%,27µM*,?,?
Cc1cc(C)c2c(=O)n(CC(=O)Nc3cccc(F)c3)sc2n1,0.32µM*,50µM*,?,1.9µM*,1.1µM*,-67*
CCCCN(CC)CCNC(=S)Nc1ccc2nc(N3CCN(C)CC3)cc(C)c2c1,?,1%,4%[57 µM],-25%,-34%,-11
c1ccc(COc2cccc(CN3CCCCC3)c2)cc1,35µM*,?,?,-12%,25µM*,-4
COc1cc(NC(=O)COC(=O)c2cnccn2)c(C)cc1[N+](=O)[O-],·,-14%,17%,-12%,-10%,-26
SMILES,G9a block,BAZ2B inh,HP1b binding inh,PLK1 PBD block,JMJD2A Tudor inh,PI5P4Ka inh
CCCCn1c(=S)[nH]c2cc(S(=O)(=O)N3CCOCC3)ccc21,·,·,42%,3%,?,-10
CCN(CC)CCOc1c(Br)ccc2c1sc1nc3n(c(=O)c12)CCC3,50µM*,-9%,23%,-7%,-16%,1
O=C(NCCc1ccccn1)c1cc2ccccc2o1,6%,?,11%,-2%,-15%,6
CN(CC(=O)Nc1ccc(Cl)c(Cl)c1)CC(=O)Nc1ccc2c(c1)OCO2,-8%[2.33 µM],?,5%,4%,-29%,14
O=C(O)c1cnn(-c2nc(-c3ccc(Cl)c(Cl)c3)cs2)c1C(F)(F)F,?,-23%,29%,27µM*,-21%,1
CC(C)C[C@@H](N)C(=O)O,37%[59 µM],·,·,·,·,·
COc1ccccc1S(=O)(=O)N(C)C[C@H]1OCc2cnnn2CCCC(=O)N([C@H](C)CO)C[C@H]1C,·,·,·,-6%,·,1
O=C(CNS(=O)(=O)c1ccccc1)OCC(=O)c1ccc(Br)cc1,-10%,3%,-13%,-11%,-9%,-2
CCOc1ccc(/C(O)=C2/C(=O)C(=O)N(CC3CCCO3)C2c2ccco2)cc1 (stereo not drawn),?,2%,18%,0%,79µM*,7
CCOc1ccc(S(=O)(=O)N(CC)CC)cc1NS(=O)(=O)c1ccc(F)c(F)c1F,-8%[59 µM],8%,9%,9.5µM*,50µM*,-21
COc1ccc([C@H]2C[C@@H](O)[C@H](n3cc(C4CC4)nn3)CN2Cc2cccs2)cc1,·,·,·,4%,·,2
CCc1cc2c(NCC(=O)O)ncnc2s1,?,-2%,28%,-3%,-10%,?
Cc1ccc(-n2c(-c3ccc(Cl)cc3Cl)n[nH]c2=S)cc1,·,0%,1%,-21%,-42%,-8
COc1cc(O)oc1C=Nc1ccc(Oc2ccccc2)cc1,45µM*,?,1%,2%,?,-1
COc1cccc(OC)c1OCCCOc1ccc(C)cc1Br,31%[59 µM],87%,121%,-1%,41%,6
COc1cccc(/C=C2\CC(C)Cc3c2nc2ccccc2c3C(=O)O)c1OC (stereo not drawn),50µM*,-13%,44%,-17%,10%,1
COc1cccc(C(=O)OCC(=O)N2CCc3ccccc3C2)c1,·,·,8%,-3%,-6%,13
Cc1ccc(C(=O)NCCc2c[nH]c3ccccc23)c(C)c1,-44%,50µM*,-8%,-8%,-26%,0
COc1ccc(C2C=C(C34CC5CC(CC(C5)C3)C4)NC(=S)N2)cc1 (stereo not drawn),?,?,-7%,12µM*,?,-21
COc1ccc(CNC(=O)CN(C(=O)CCC(=O)Nc2ccccn2)c2ccc(C)cc2)cc1,-14%,1%,9%,?,56µM*,3
COc1ccc(OCC(=O)Sc2ccc(C)cc2)cc1,47%[59 µM],146%,282%,4.7µM*,121%,14
CC(=O)Nc1ccc(-c2ccnc3c2CC(C)(C(=O)NCc2cccc(Cl)c2)O3)cc1 (stereo not drawn),·,·,·,4%,·,-3
